Hits are enriched below; roughly 1.8% of the tested compounds scored in any of these assays.
PrP 5UTR inh = inhibition of PrP 5' UTR reporter expression | cell-based PrP 5' UTR mRNA reporter, plate reader | inhibition, % (test concentration not listed) | actives 0.35% (n = 340,000) | AID 488862; in the data active = inhibition above about 52%; note: 0 = median of the neutral control wells
MazEF act = MazEF (E. coli) toxin RNase activation. FAM/BHQ RNA-DNA oligo cleavage fluorescence, 5 h. activation, % at 20 µM. actives 0.32% (n = 350,000); in the data active = activation above about 50%
Target sequence (P0AE70 whole entry, looked up): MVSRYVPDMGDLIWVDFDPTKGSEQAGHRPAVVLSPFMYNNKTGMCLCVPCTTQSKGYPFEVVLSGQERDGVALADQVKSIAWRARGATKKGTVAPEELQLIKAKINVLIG
PfHsp40 yeast = compounds rescuing yeast from Plasmodium falciparum HSP40 toxicity. S. cerevisiae expressing PfHsp40, growth rescue, ATP luminescence. growth rescue, % at 12.5 µM. actives 0.68% (n = 340,000); in the data active = growth rescue above about 28%, passing the limit was not always enough;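 note: yeast W303a lacking pdr1 and pdr3 grown in galactose medium; growth measured after three days at 30 °C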
PrPC TRFRET = cell surface PrPC inhibition, primary TR-FRET screen; inhibition, % at 13.8 µM; TR-FRET read-out; actives 0.43% (n = 370,000); in the data active = inhibition above about 24%; note: 0% = median of the test wells and 100% = reference compound wells
PriA SSB inh = inhibitors of Klebsiella pneumoniae PriA binding to SSB C-terminal tail; inhibition, % at 33 µM; AlphaScreen SSBct-PriA binding, biotinylated peptide; actives 0.6% (n = 430,000); AID 1272365; in the data active = inhibition mostly above about 37%, no sharp cut-off; inactive = mostly below about 20%;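 note: plate controls were negative control peptide for no effect and reference peptide for full effect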
* = called active by the depositor; i = inactive; . = no result shown; + = active, no number.

SMILES	PrP 5UTR inh	MazEF act	PfHsp40 yeast	PrPC TRFRET	PriA SSB inh
O=S(=O)(Nc1c(S(=O)(=O)c2ccccc2)c2nc3ccccc3nc2n1C1CCCCC1)c1ccccc1	-1	4	-1	-5	73*
Cc1[nH]n(-c2ccccc2)c(=O)c1/C=N/NC(=O)c1ccc(O)cc1O	5	-2	52*	.	.
Cc1ccc([N+](=O)[O-])cc1NC(=O)c1ccc2c(c1)OCO2	-27	5	0	2	-9
O=C(COc1ccccc1)Nc1ccncc1	-15	10	44*	3	-4
Cc1n[nH]c(C)c1N1C(=O)c2cccc3c(N4CCCCCC4)ccc(c23)C1=O	-14	670*	2	4	-29
O=C(Nc1ccc(F)cc1F)c1cccn1-c1ncc(C(F)(F)F)cc1Cl	-14	-6	0	15	-7
COCCCNC(=S)NN=Cc1ccc(O)cc1O	.	.	.	.	46*
CC1=C(C(=O)OC2CCCC2)C(c2ccc(C)o2)C2=C(CC(c3cccs3)CC2=O)N1 (centres undefined)	2	-12	0	3	-11
O=C(OCC(=O)C12CC3CC(CC(C3)C1)C2)c1ccc(CO)cc1	-26	-2	1	-5	0
CN(C(=O)c1cccc(NC(=O)Cc2ccc(NC(=O)C3CCN(S(=O)(=O)c4cccc([N+](=O)[O-])c4)CC3)cc2)c1)C1CCCC1	-25	-14	120*	-13	-12
Cc1cc(C(=O)N/N=C/c2ccc(O)c(O)c2O)c(C)n1-c1ccccc1	-64	-3	87*	8	.
CCCOc1ccc(/C=c2\sc3nc(-c4ccco4)nn3c2=O)cc1OCC	-18	218*	0	1	.
COc1cc(C(=O)ON=C2C3CC4CC(C3)CC2C4)cc(OC)c1OC	-28	-4	325*	-3	-2
Cc1ccccc1CNc1ccc(C(CC(N)=O)NC(=O)c2ccc(Br)cc2)cc1[N+](=O)[O-] (centres undefined)	-20	81*	1	-7	-19
COc1c2ccc(C(=O)NCc3nc4ccccc4[nH]3)cc2nn1C	.	.	.	.	-21
Cc1[nH]n(-c2ccccc2)c(=O)c1/C=N/Nc1nncc(-c2ccccc2)n1	41	-7	262*	-5	.
CN1CCc2nc(SCc3ccc(Cl)cc3)c(C#N)c(-c3cccs3)c2C1	.	34	.	-7	10
COCCCNC(=O)/C(C#N)=c1\s/c(=C\c2ccccc2OC(F)F)c(=O)n1CCCOC	-14	98*	1	-6	.
CCCn1c(SCC(=O)Nc2nc(-c3ccc(OC)cc3)cs2)nc2c1c(=O)n(C)c(=O)n2C	-14	193*	0	-5	-4
Cc1nc2scc(C)n2c(=O)c1S(=O)(=O)NC(C)c1ccccc1 (centres undefined)	-12	5	-1	-6	0
Cc1csc(NC(=O)c2cccn2C)n1	-81	6	-2	5	8
O=C(c1cc2cc(Br)ccc2oc1=O)N1CCN(c2ccc(Cl)cc2)CC1	.	.	.	.	6
C/C(=N\O)C(C)(C)Nc1ccc(Br)cc1	-18	53*	0	3	.
NC(=S)N/N=C/c1coc2ccc(Br)cc2c1=O	-15	-58	38*	-2	.
COc1ccc(NC(=O)CN(Cc2ccco2)Cc2ccco2)cc1S(=O)(=O)N1CCCCC1	-23	0	0	5	2
SMILES	PrP 5UTR inh	MazEF act	PfHsp40 yeast	PrPC TRFRET	PriA SSB inh
C=CCN1C(=O)C(Cc2ccc(OCC)cc2)SC1=NN=Cc1cccs1 (centres undefined)	.	.	.	.	-26
COc1ccccc1C(=O)NCc1ccco1	-33	6	-1	3	-4
CCCOc1ccc(N2C(=O)CC(N3CCC(C(=O)OCC)CC3)C2=O)cc1 (centres undefined)	-15	10	523*	9	-11
CCCCCCCCN1C(=O)[C@@H](CC(=O)N2CCOCC2)C[C@@]2(C(=O)OC)C1=C[C@H](C(C)C)O[C@@H]2C1CC1	.	.	.	22	.
Cc1cc(C)nc(SCc2cc(=O)c(OC(=O)c3ccc(S(=O)(=O)N4CCCC4)cc3)co2)n1	-11	-1	130*	9	-7
CCn1c(SCC(=O)N2CCCc3ccccc32)nnc1-c1ccco1	-2	3	48*	3	1
Nc1ncnc2c1ncn2[C@@H]1O[C@H](CO)[C@@H](O)[C@H]1O	-18	10	-3	1	-8
CCCN1CCCc2cc(CCNC(=O)c3ccccc3C)ccc21	.	.	.	.	59*
O=C(CCCc1nc(-c2ccc(Cl)cc2)no1)NCC1CCCO1 (centres undefined)	-4	3	0	13	2

Assay outcomes deposited in PubChem BioAssay by several laboratories.
